The text below walks through data of the supplement of paper PMC3334620.

In all, about 33,000 sequences were measured (“E-score (-0.5 to 0.5)”: median about -0.017, highest 2% from about 0.3 on). The list comes from a sample in which the highest values are over-represented; it also holds similar and randomly drawn sequences.

For this experiment, the target named is T1, Sut1 (UniProt P53032).
T1 sequence: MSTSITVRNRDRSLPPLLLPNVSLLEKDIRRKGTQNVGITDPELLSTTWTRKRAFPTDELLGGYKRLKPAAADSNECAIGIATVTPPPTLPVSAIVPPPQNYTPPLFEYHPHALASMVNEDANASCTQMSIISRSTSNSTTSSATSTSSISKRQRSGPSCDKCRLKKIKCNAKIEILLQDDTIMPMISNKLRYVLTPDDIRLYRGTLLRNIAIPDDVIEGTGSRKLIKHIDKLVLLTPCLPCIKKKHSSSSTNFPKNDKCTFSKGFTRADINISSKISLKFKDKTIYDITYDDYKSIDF
In words: PBM E-score (8-mer binding enrichment) (E-score (-0.5 to 0.5)); higher = stronger / more preferred TF binding. Conditions: protein concentration: 200 nM; construct: GST-full length. An outline of the steps: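 GST-tagged yeast TFs (full-length or DNA-binding domain) were made by PURExpress in vitro transcription/translation and applied at about 100-200 nM to universal all-10-mer Agilent arrays. The arrays were made double-stranded by primer extension, on fresh or once-stripped slides. Bound protein was detected with fluorescent anti-GST, and scans were normalised with masliner. Each ungapped eight-base word, pooled with its reverse complement, received an E-score (modified Wilcoxon-Mann-Whitney statistic) from the Universal PBM Analysis Suite.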
In the case of TCCGAAAA, the “PBM E-score” value is 0.353.

Consider AATTCCGT, for which the “PBM E-score” value came out at 0.317.

With CGAGCTCG, the “PBM E-score” value is -0.0197.

Regarding GATATTAA, the “PBM E-score” value was 0.285.

Consider CATCTCCA, for which the “PBM E-score” value was determined as -0.036.

With GTGCCGAA, the “PBM E-score” value turned out to be 0.0728.

For the sequence CACTCCTG, the “PBM E-score” value is -0.0764.

AGTCCGCC: the “PBM E-score” value is 0.375.

For CCCCGGTA, the “PBM E-score” value is 0.0227.

For TTATTAAA, the “PBM E-score” value is 0.273.

As for GATACAAA, the “PBM E-score” value was 0.112.

On to CAAGGAGA, for which the “PBM E-score” value is 0.0606.

As to AATTATAT, the “PBM E-score” value was 0.212.

For CACTCCTC, the “PBM E-score” value is -0.176.

Consider GAAACGGA, for which the “PBM E-score” value is 0.284.

Regarding CATTATTC, the “PBM E-score” value turned out to be 0.231.

Turning to ATTAATAA, the “PBM E-score” value came out at 0.265.

Take ATTGTCCG: the “PBM E-score” value is 0.359.

Consider AGCCAGCG, for which the “PBM E-score” value was -0.249.

AAAGATTA: the “PBM E-score” value was found to be 0.306.

Consider TGTATAAA, for which the “PBM E-score” value was 0.157.

Consider AGAGCGCA, for which the “PBM E-score” value is -0.306.

Take AGTCGGAA: the “PBM E-score” value was found to be 0.243.

Take GGGGGTTA: the “PBM E-score” value was determined as -0.405.

For ATCTCTCC, the “PBM E-score” value was -0.0902.

On to GGCCGGCA, for which the “PBM E-score” value was 0.00533.

Take AAGCCCTC: the “PBM E-score” value was -0.213.

Take CTTGAGAA: the “PBM E-score” value was -0.0815.
